# Most compounds without a hit are left out; they make up all but 19% or so of the library.
# HT1080 IDH1KD tx: HT-1080 IDH1 knockdown cell toxicity (counter line); HT-1080 IDH1 knockdown viability, ATP luminescence, 48 h; Potency, µM (series often up to 46.1 µM), inactives show at the highest dose activity, negative = toxicity, hits mostly cytotoxic; 360,000 compounds, 2% hits; AID 686971;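 note: potency is the fitted concentration of half-maximal effect; 0% = DMSO wells and -100% = cell-free medium wells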
#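 In this qHTS, HT-1080 cells depleted of IDH1 are exposed for 48 h at 37 °C to compound titrations. Toxicity is scored from CellTiter-Glo luminescence, with DMSO as full viability and medium alone as none.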
# DT40 TDP1 CPT: DT40-hTDP1 cell growth loss with CPT; chicken DT40 Tdp1-/-;hTDP1 cells + 20 nM CPT, ATP luminescence, 48 h; Potency, µM (doses to about 46.2 µM), inactives show top-dose activity change, negative = growth inhibition, actives largely listed as inhibitors; 420,000 compounds, 12% hits; note: potency is the fitted concentration of half-maximal effect; nearly all actives have a fitted effect of over 55% in size
#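 Chicken DT40 Tdp1-/- cells stably complemented with human TDP1 were seeded at 400 cells/well in medium containing 20 nM camptothecin, exposed to pin-transferred compounds, and grown at 37 °C for at least 48 hr. Viability was read as ATP luminescence.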
# TDP1 cell noCPT: qHTS for Inhibitors of human tyrosyl-DNA phosphodiesterase 1 (TDP1): qHTS in cells in absence of CPT. 420,000 compounds, 15% hits. DT40 Tdp1-/- hTDP1 cells, no CPT, ATP luminescence, 48 h. AID 686978, 2013. Potency, µM (top dose mostly 46.2 µM), for the others: at the highest dose activity change, negative = growth inhibition, actives largely listed as inhibitors; note: potency is the fitted concentration of half-maximal effect; nearly all actives have a fitted effect of over 55% in size
#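 Stably hTDP1-transfected Tdp1-null chicken DT40 cells were treated with library compounds minus camptothecin and grown for at least 48 hr at 37 °C, after which cellular ATP was quantified by luminescence.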
# HT1080NT lethal: kills 2HG-producing HT-1080-NT fibrosarcoma cells; HT-1080-NT fibrosarcoma viability, CellTiter-Glo ATP luminescence, 48 h; Potency, µM (doses to about 46.1 µM), inactives show top-dose activity, negative = less viability, actives largely listed as cytotoxic; 360,000 compounds, 1.6% hits; AID 686970;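 note: NT is the 2HG producing partner of a matched IDH1 knockdown line; potency is the fitted concentration of half-maximal effect; 0% = DMSO-treated cells and -100% = media-only wells without cells; nearly all actives have a fitted effect of over 55% in size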
#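 A 48-hour cytotoxicity screen used HT-1080-NT cells plated 2 hours before compound delivery. ATP-based CellTiter-Glo luminescence measured viability, normalized to DMSO and no-cell controls.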
# IL1B secr inh: blocks inflammasome-driven IL-1 beta release. THP-1 LPS/ATP IL-1B secretion, AlphaLISA, 16 h; hits give low values. activity change, % at 57.5 µM. 360,000 compounds, 4.7% hits. AID 743279; in the data active = activity change below about -50%; inconclusive = mostly about -30% to -49%
#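 THP-1 cells pretreated 1 hr with compounds (up to 57.5 uM final), then stimulated with LPS (250 ng/mL final) plus ATP (1.25 mM final); secreted IL-1B measured by AlphaLISA after 16 hr, decreased signal indicating inhibition.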
# An asterisk follows results filed as active; u = inconclusive; x = no result shown; ! = repeats disagree; [ ] = dose if it differs, or a comment. Unless noted, calls come from the whole dose curve; as a rule, active = well fitted curve in the direction sought with a large enough effect; inconclusive = small, poorly fitted or top-dose-only effect, or another doubt; inactive = no such curve, though single readings can be large; an effect the other way counts as inactive or inconclusive. Unless noted, % is set by controls: 0 for no effect and ±100 for the full control effect.
SMILES,HT1080 IDH1KD tx,DT40 TDP1 CPT,TDP1 cell noCPT,HT1080NT lethal,IL1B secr inh
Nc1nc(Nc2ccccc2)nc(N2CCOCC2)c1[N+](=O)[O-],2.9%,-25.6%,1.1%,-1.1%,-5.9
CCc1nnc2c(Nc3cccc(F)c3)nc3ccc(C(=O)c4ccccc4)cc3n12,x,6.51µM*,2.91µM*,x,x
O=C(COC(=O)CCC(=O)c1ccc(F)cc1)NCc1ccccc1Cl,12.5%,5.9%,-7.9%,0.0%,0.4
O=C(CNC(=O)c1ccc(Cl)cc1Cl)NCCCn1ccnc1,22.6%,3.6%,-21.1%,19.3%,-1.0
COC(CNC(=O)c1cccnc1)OC,6.3%,12.6%,-1.1%,0.6%,0.0
CCOC(=O)c1cccc(Nc2nc(C(=O)OCC)nc3ccccc23)c1,x,4.11µM*,3.26µM*,x,x
COc1cc(Cl)ccc1OC1(C)CCN(Cc2c(F)cccc2F)C1 (centres undefined),2.0%,u,u,-15.8%,8.9
Cc1cc(Cl)ccc1OCC(=O)NNC(=O)C1CCCO1 (centres undefined),11.0%,1.9%,-2.1%,17.2%,0.0
CCOC(=O)Cn1c(=NC(=O)C(C)C)sc2c(C)cc(C)cc21,-4.7%,u,14.6µM*,-17.7%,30.7
CCc1c(C(=O)N/N=C/c2ccc(OCc3ccc(F)cc3)c(OC)c2)nnn1-c1nonc1N,u,23.1µM*,5.8µM*,-0.5%,18.1
O=S(=O)(c1cc(F)ccc1F)N1CCC2(CC1)OCCO2,7.9%,-1.5%,13.2%,11.4%,21.2
N#Cc1ccc(N2CCc3ccccc3C2)c([N+](=O)[O-])c1,0.5%,-13.3%,23.1µM*,0.9%,-27.8
COc1ccccc1NC(=O)c1c(Nc2ccccc2C)sc(C(=O)Nc2cccc(Cl)c2)c1N,u,20.6µM*,u,u,u
CC1CC(C)CN(C(=O)Cn2c(SCC(=O)N3CCc4ccccc4C3)nc3ccccc32)C1 (centres undefined),-8.0%,u,20.6µM*,-23.4%,-24.2
COc1ccc(OCCSc2nnc3sc4ccccc4n23)cc1,-5.5%,u,u,0.0%,-79.2*
Cc1ccc(C(=O)N/N=C/C2=Cc3ccccc3OC2C)cc1 (centres undefined),-15.6%,u,14.6µM*,-21.0%,-19.9
O=C(c1ccc(COc2ccccc2Br)o1)N1CCCCCC1,-21.4%,20.6µM*,u,3.4%,-13.6
Cc1sc(NC(=O)c2ccco2)c(CN2CCN(Cc3ccccc3)CC2)c1C,u,11.6µM*,11.6µM*,-24.0%,-79.8*
Cn1c2ccccc2c(=O)c2c(=O)n(C3CCCCC3)c(-c3cccs3)nc21,-12.2%,u,u,1.6%,37.2
CC(C)OC(=O)CCC(=O)Nc1ccc(F)cc1,-0.1%,-2.3%,12.6%,0.7%,-4.4
CCN1C(N(C)CCc2c[nH]c3ccccc23)=N[C@@H](c2cccc(C(F)(F)F)c2)C(C(=O)OC)=C1C,-19.1%,9.2µM*,23.1µM*,-6.7%,u
Cn1c(SCc2ccccc2Cl)nc2c1c(=O)[nH]c(=O)n2C,16.8%,13.5%,9.9%,24.3%,-7.0
O=S(=O)(c1ccccc1)C1(C2CC(c3ccccc3)=NO2)CC(O)C1 (centres undefined),19.1%,u,-4.1%,18.9%,-1.8
O=C(CCCN1C(=O)/C(=C\c2cccs2)SC1=S)Nc1ccc(O)cc1,-27.3%,25.9µM*,u,-6.1%,18.0
Cc1nn(-c2ccccc2)c(N)c1N=Nc1cccc(S(=O)(=O)N2CCOCC2)c1,u,u,16.4µM*,u,-56.2*
SMILES,HT1080 IDH1KD tx,DT40 TDP1 CPT,TDP1 cell noCPT,HT1080NT lethal,IL1B secr inh
Nc1nc(N)c(N=Nc2ccccc2)c(=O)[nH]1,u,20.6µM*,5.8µM*,-16.1%,u
CCCOc1ccc(-c2nn(-c3ccccc3)cc2/C=C2\SC(N)=NC2=O)cc1,-8.1%,1.1%,26.5%,-10.1%,24.9
COCCNC(=O)C1(C)Cc2c(-c3cccc(C(F)(F)F)c3)ccnc2O1 (centres undefined),20.6µM*,9.2µM*,9.2µM*,u,74.1
Cc1ccc(NC(=O)c2ccc(CSc3nnc(-c4ccncc4)n3C)cc2)cc1,0.9%,-18.7%,-21.2%,14.8%,5.1
NC(N)=NCCN1CCCCCCC1,x,u,-27.3%,x,x
CC(C)CN(CCNC(=O)CN1C(=O)COc2ccc(S(=O)(=O)N3CCC(C)CC3)cc21)CC(C)C,10.2%,u,u,11.5%,3.7
c1ccc2c(c1)oc1c(Nc3ccc4c(c3)OCCO4)ncnc12,u,8.91µM*,u,u,0.1
O=C(CSc1ccccc1)N/N=C/c1ccccc1O,8.2µM*,4.11µM*,2.59µM*,u,144.0
COc1ccc(-c2nc3cc(C)ccc3cc2CN(C(=O)c2ccco2)C2CC2)cc1OC,x,-6.5%[9.04 µM],u,x,x
Cn1c(=O)c2c(nc(N3CCCCCC3)n2Cc2cccc3ccccc23)n(C)c1=O,-28.7%,u,25.9µM*,-4.7%,11.3
CCC(=O)N(Cc1cc2ccccc2[nH]c1=O)c1ccccc1OC,1.7%,-1.2%,-15.8%,2.0%,20.9
Cc1nc(CSc2ccccc2)cc(=O)[nH]1,0.2%,-2.5%,21.8%,-0.7%,58.9
Cc1cc(C)cc(N(CC(=O)NC2CCCC2)S(=O)(=O)c2c(C)[nH]c(=O)[nH]c2=O)c1,-2.6%,0.8%,3.7%,0.0%,8.4
CN(C)C(=O)CCC(=O)N1CCCC(C(=O)c2ccc(C(F)(F)F)cc2)C1 (centres undefined),-2.7%,u,25.9µM*,-7.0%,0.1
Nc1ccc(C23CC4CC(CC(CO)(C4)C2)C3)cc1,3.6%,-7.8%,-2.7%,1.1%,-4.9
CCCCNS(=O)(=O)CCNCc1ccco1,-6.1%,-8.1%,-9.5%,-3.0%,-2.9
COc1ccc(-n2cc(CN3CCC(OC)CC3)c(-c3cccc(F)c3)n2)cc1,-2.6%,-0.7%,0.7%,1.2%,-25.4
COc1ccc(CCNC(=O)c2cc(-c3cc(C)cc(C)c3O)n[nH]2)cc1OC,u,u,u,u,-23.8
Cc1ccc(C(=O)/C=C/c2ccc(-c3ccc(C)cc3)o2)cc1,-4.8%,5.17µM*,5.17µM*,-0.4%,-13.8
